40 compounds from PubChem BioAssay (NCATS) can be followed below.

Results filed as inconclusive are left out. A call without a number means that no potency is given here. A number with no mark means an inactive call. Activity calls are given as the source filed them. The call rests on the fitted dose curve; in most records, active means well fitted inhibition curve with a large enough effect; inconclusive means small, poorly fitted or top-dose-only effect; inactive means no such curve, though single readings can be large or run the other way.
Potency means the concentration at half of the fitted maximal effect.

The assay in a line: qHTS to identify inhibitors of the type 1 interferon - major histocompatibility complex class I in skeletal muscle: primary screen against the NCATS Mechanism Interrogation Plate v5.0 (MIPE) Libary (AID 1347411). Further: nearly all actives have a fitted effect of over 65% in size. Particulars: iHSKM cells + IFN-b, HiBiT-tagged MHC-I luminescence, 24 h; series mostly up to 45.8 µM. The text has this: Assay Submitter (PI): Travis B. Kinder Ph.D. & James Inglese Ph.D.
Assay Development and Screening Technology Laboratory (ADST)
National Center for Advancing Translational Sciences (NCATS), Rockville, MD
National Institute of Health (NIH), Bethesda, Maryland
Idiopathic inflammatory myopathies, collectively referred to as myositis, are a group of rare autoimmune diseases characterized by skeletal muscle inflammation, weakness, and usually accompanied by systemic pathologies of the skin, lungs, or vasculature. Current immunosuppressive therapies and glucocorticoids are often not curative and are accompanied by harsh side effects, especially in children with juvenile myositis. We initiated a drug repurposing and development program to identify more targeted, less toxic therapeutics to treat myositis. Although its cause is not known, muscle from a subset of patients have an abundance of the inflammatory type 1 interferon (IFN) and a down-stream product major histocompatibility complex class I (MHC class I), which are both thought to contribute to damage and weakness. We conducted quantitative high throughput screening on 6,576 compounds (4,679 unique) through a series of cell-based assays to identify those that inhibit the IFN-stimulated expression of MHC class I in muscle precursor cells (myoblasts). The compound identification and evaluation strategy utilized a primary screen with reporter-tagged MHC class I in genome-engineered myoblasts, ATP content counter screen for viability, HLA-ABC immunofluorescence secondary screen, and HLA-B RT-qPCR tertiary screen.
The primary screen utilized CRISPR/Cas9 genome-engineering of immortalized human myoblasts, C25cl48, where a pro-luminescent reporter HiBit was fused to the C-terminus of endogenous MHC class I allele HLA-B*08:01 (HLA-B HiBit myoblasts). HiBit is an 11 amino acid fragment of NanoLuc luminescent reporter (Promega Corporation), and when complexed to the larger LgBit fragment, the reconstituted enzyme produces light in the presence of furimazine substrate (Schwinn et al., 2018). Briefly, HLA-B HiBit myoblasts were plated into 1536-well plates, treated with 4.0 ng/ml human IFN-beta and 2,480 compounds from the NCATS Mechanism Interrogation Plate v5.0 (MIPE5.0) in an 11-point, 1:3 titration with a high final concentration of 46 uM. After 24 hrs of treatment, cells were assayed by Nano-Glo HiBiT Lytic Detection System (Promega) and luminescence measured by a ViewLux 1430 Ultra HTS (Perkin Elmer).
Schwinn MK, Machleidt T, Zimmerman K, Eggers CT, Dixon AS, Hurst R, Hall MP, Encell LP, Binkowski BF, Wood K V. 2018. CRISPR-Mediated Tagging of Endogenous Proteins with a Luminescent Peptide. ACS Chem Biol 13:467-474. doi:10.1021/acschembio.7b00549
PROTOCOL TABLE (as described by Inglese et al., 2007)
SEQUENCE No. (e.g., 1, 2, 3, etc.); […] (e.g., Cells, Incubation, Reagent, etc.); VALUE; DESCRIPTION
1a; Cells; 5 uL; Use a Multidrop Combi (Thermo Scientific) to seed 300 cells/well into 24 Greiner 1536 well white/solid bottom, high base, TC plates in 5 ul/well of iHSKM growth medium (GM) without dexamethasone into columns 1+2. Add metal lids with gas-exchange holes
1b; Cells; 5 uL; Use a Multidrop Combi (Thermo Scientific) to seed 300 cells/well into 24 Greiner 1536 well white/solid bottom, high base, TC plates in 5 ul/well of iHSKM GM without dexamethasone + 4 ng/ml IFN-b into columns 3 - 48. Add metal lids with gas-exchange holes
2; Incubate; 1 hr; Incubate at 37 C, 5% CO2, 95% RH
3; Compounds; 23 nl; Use Pin Tool (Wako) to transfer DMSO control, ruxolitinib IFN-b inhibitor control [High Concentration = 80 uM final, 16-pt, 1:2 in duplicate], and library compounds in DMSO
4; Incubate; 24 hrs; Incubate at 37 C, 5% CO2, 95% RH
5; Dispense; 2.5 ul; Use BioRAPTR FRD (Beckman Coulter) to add HiBit lytic reagent
6; Incubate; 10 min; Incubate in the dark at ambient temperature for lysis
7; Detector; 5 sec; Measure luminescence with ViewLux 1430 Ultra HTS (Perkin Elmer). […]
With `CCc1nc(-c2cccc(C)c2)c(-c2ccnc(NC(=O)c3ccccc3)c2)s1`, the Potency entry is “inactive”.
Take `CC(C)NC[C@@H](C(=O)N1CCN(c2ncnc3c2[C@H](C)C[C@H]3O)CC1)c1ccc(Cl)cc1`: the Potency result was “inactive”.
The same measure, in the same setting: for `CCS(=O)(=O)Nc1ccc2[nH]c(O)c(C(=Nc3ccc(CN4CCCCC4)cc3)c3ccccc3)c2c1` the value was 2.62 µM (active); for `CCCCC(=O)O[C@]1(C(=O)CO)[C@@H](C)C[C@H]2[C@@H]3CCC4=CC(=O)C=C[C@]4(C)[C@@]3(F)[C@@H](O)C[C@@]21C`, “inactive”.
Turning to `O=C(O)CCCCCC(=O)NN=C1CCCC1`, the Potency entry is “inactive”.
On to `C[C@@H]1CC[C@@]2(OC1)OC1CC3C4CC=C5CC(O)CCC5(C)C4CCC3(C)C1[C@@H]2C` (stereo not given in full), for which the Potency result is “inactive”.
Regarding `C=C(C)[C@@H]1CC[C@]2(C(=O)O)CC[C@]3(C)[C@H](CC[C@@H]4[C@@]5(C)CC[C@H](O)C(C)(C)[C@@H]5CC[C@]43C)[C@@H]12`, the Potency entry was “inactive”.
On to `Cc1cc(C(=O)NOCCO)c(Nc2ccc(I)cc2F)n(C)c1=O`, for which the Potency entry is “inactive”.
On the same count and under the same terms, for `O=S(=O)(O)CCSSCCS(=O)(=O)O` the value was “inactive”.
The same measure, in the same setting: for `C[C@@H]1C(=O)O[C@H]2CC34[C@H]5C[C@@H](C(C)(C)C)C36[C@H](OC(=O)[C@@H]6O)O[C@@]4(C(=O)O5)[C@]21O` (stereo not given in full) the value was “inactive”.
Still for that read-out and setting: for `C=CC(=O)Nc1ccc2ncnc(Nc3ccc(OCc4cccc(F)c4)c(Cl)c3)c2c1` the value was 10.4 µM (active); for `Cc1ccccc1C(=O)Nc1ccc(C(=O)N2CCCC(O)c3cc(Cl)ccc32)c(C)c1` (stereo not given), “inactive”.
Regarding `CCOc1cc2c(c(F)c1OCC)C(=N)N(CC(=O)c1cc(N3CCOCC3)c(OC)c(C(C)(C)C)c1)C2`, the Potency was 14.7 µM (active).
`Cn1cc(CNCC2CCN(c3ncc(C(=O)NO)cn3)CC2)c2ccccc21`: the Potency is 0.117 µM (active).
`CC(=O)NC(CS)C(=O)O` (stereo not given): the Potency result was “inactive”.
Still for that read-out and setting: for `CC(=O)OC[C@@H]1O[C@@H](n2ccc(=O)[nH]c2=O)[C@H](OC(C)=O)[C@H]1OC(C)=O` the value was “inactive”; for `O=c1ccn([C@@H]2O[C@H](CO)[C@H](O)[C@@H]2F)c(=O)[nH]1`, “inactive”; for `c1coc(CNc2ncnc3nc[nH]c23)c1`, “inactive”.
As for `Cn1cc(C[C@@H](N)C(=O)O)c2ccccc21`, the activity change, negative = inhibition is -7.72% [at 8.44 µM].
On to `OC[C@H]1OC(O)C[C@@H](O)[C@H]1O` (stereo not given in full), for which the Potency result was “inactive”.
Turning to `CC(C)C[C@H](NC(=O)[C@@H](NC(=O)c1cccc(-c2ccccc2)n1)[C@@H](C)O)B(O)O`, the Potency is 0.0641 µM (active).
As to `CC(Oc1ccc(O)cc1)(P(=O)(O)O)P(=O)(O)O`, the Potency entry was “inactive”.
`O=C(Nc1nnc(-c2ccco2)o1)c1cc(-c2ccccc2)nc2ccccc12`: the Potency entry is “inactive”.
For `N#Cc1cc(NC(=O)Nc2nnc(-c3ccncc3)s2)ccc1-c1cn[nH]c1`, the Potency result was “inactive”.
Still for that read-out and setting: in the case of `c1ccc2c(Oc3nc(Nc4ccc(N5CCOCC5)cc4)c4ncn(C5CCCCC5)c4n3)cccc2c1` it was “inactive”.
In the case of `C[C@H](CCC(=O)O)[C@H]1CCC2C3C[C@H](O)[C@@H]4C[C@H](O)CC[C@]4(C)C3CC[C@@]21C` (stereo not given in full), the Potency entry was “inactive”.
Turning to `CC(=O)O[C@H]1C[C@@H]2CC[C@H]3[C@H]4C[C@H]([N+]5(C)CCCCC5)[C@@H](OC(C)=O)[C@@]4(C)CC[C@@H]3[C@@]2(C)C[C@H]1[N+]1(C)CCCCC1`, the Potency entry was “inactive”.
Consider `COc1ccc([C@@H]2CNC(=O)C2)cc1OC1CCCC1`, for which the Potency result is “inactive”.
Turning to `COc1cc(OC)c(NC(=O)Nc2cc(C)on2)cc1Cl`, the Potency entry was “inactive”.
Still for that read-out and setting: for `C[C@H](NC(=O)Cc1cc(F)cc(F)c1)C(=O)N[C@H](C(=O)OC(C)(C)C)c1ccccc1` the value was “inactive”; for `CCCCCCCCCCCC(CC1OC(=O)C1CCCCCC)OC(=O)C(CC(C)C)NC=O` (stereo not given), “inactive”; for `Cn1cnc(=N)c2[nH]cnc21`, “inactive”.
The same measure, in the same setting: for `Cn1cc(-c2ccc3ncc(Cc4ccc5ncccc5c4)n3n2)cn1` the value was “inactive”; for `COc1cc2c(cc1OC)[C@@H]1C(=O)c3ccc4c(c3O[C@@H]1CO2)C=CC(C)(C)O4`, “inactive”.
For the compound `NC(=O)Nc1cc(-c2ccc(CN3CCOCC3)cc2)sc1C(N)=O`, the Potency was 7.39 µM (active).
As to `C[C@H](O)[C@@H]1C(=O)N2C(C(=O)O)=C(S[C@@H]3CN[C@H](CNS(N)(=O)=O)C3)[C@@H](C)[C@@H]12`, the Potency result was “inactive”.
Same read-out and setting: for `CC(Cc1ccc(O)c(O)c1)(NN)C(=O)O` (stereo not given) the value was “inactive”.
The same measure, in the same setting: in the case of `COc1ccc(S(=O)(=O)Nc2cc(-c3c(O)ccc4ccccc34)c(O)c3ccccc23)cc1` it was 16.5 µM (active); in that of `CC(C(C)N1CC(=O)NC(=O)C1)N1CC(=O)NC(=O)C1` (stereo not given), “inactive”; in that of `Nc1nc(N)c2nc(-c3cccc(O)c3)c(-c3cccc(O)c3)nc2n1`, “inactive”.
